Screens from PubChem BioAssay.
In the library only some 1% were active in any assay of this set; here they are far more common.
TCR activator: Activators of T cell receptors: qHTS campaign | 330,000 tested, under 10 active | primary human leukocytes, anti-CD3, IL-2 HTRF, 48 h | Potency, µM (top dose mostly 9.22 µM), without a hit: at the highest dose activation of IL-2 secretion, hits mostly activators; also: % of control where 0% means no effect
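TCR engagement came from a-CD3 beads alone, with compounds added to primary human leukocytes for 48 hr. Secreted IL-2 bridged europium cryptate- and d2-labelled anti-IL-2 antibodies, giving FRET emission at 665nm after 320nm excitation.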
TR SRC2 fluor cs: Total Fluorescence Counterscreen for Inhibitors of the Interaction of Thyroid Hormone Receptor and Steroid Receptor Coregulator 2; TRb/SRC2 Texas Red total fluorescence interference; Potency, µM (titrated, usually from 106 µM), inactives show top-dose fluorescence change, negative = quenching; 0.29% of 280,000 active; active = well fitted curve in either direction with a large enough effect; inconclusive = small, poorly fitted or top-dose-only effect; also: potency is read from the fitted curve at half-maximal effect; % is scaled to controls: 0 for no effect and ±100 for the full control effect
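Human TRβ ligand-binding domain (0.6 uM) and Texas Red SRC2 peptide (20 nM) in Tris buffer with 1 uM T3 and 5% DMSO were incubated with pinned compound for 5 hr at ambient temperature. Total fluorescence was computed as S + 2P (555/632 nm).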
NPSR antag: qHTS Assay for Antagonists of the Neuropeptide S Receptor: cAMP Signal Transduction. Potency, µM (top dose mostly 38.3 µM), inactives show at the top dose activity change, negative = inhibition, actives largely listed as inhibitors. Q6W5P4. CHO-NPSR cells, cAMP TR-FRET, antagonist mode. 1% of 220,000 active. AID 1461, 2008; also: potency is read from the fitted curve at half-maximal effect; % is scaled to controls: 0 for no effect and ±100 for the full control effect; nearly all actives have a fitted effect of over 50% in size
TRb SRC2 PPI: qHTS for Inhibitors of the Interaction of Thyroid Hormone Receptor and Steroid Receptor Coregulator 2 | Thyroid hormone receptor beta (Homo sapiens), P10828 | TRbeta-SRC2 peptide binding, fluorescence polarization; receptor liganded with 1 µM T3 | Potency, µM (top dose mostly 106 µM), for inactives: at the highest dose activity change, negative = inhibition, most hits filed as inhibitors | 0.065% of 280,000 active;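 also: potency is read from the fitted curve at half-maximal effect; plate controls were bound peptide for no effect and peptide without receptor for full effect; nearly all actives have a fitted effect of over 50% in size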
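Decrease in fluorescence polarization of 20 nM Texas Red SRC2 coactivator peptide flagged inhibition of its binding to 0.6 uM TRb LBD; 1 uM T3 included, incubation 5 hr, ex 555/em 632 nm.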
FBPA coupling cs: qHTS Assay for Inhibitors of Fructose-1,6-bisphosphate Aldolase from Giardia Lamblia: Coupling assay counterscreen; 0.67% of 290,000 active; activity change, negative = inhibition, % at 58.2 µM, hits read low; coupling enzyme system counterscreen, AmpLite Red fluorescence; in the data active = activity change below about -30%; also: % is scaled to controls: 0 for no effect and ±100 for the full control effect
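Activity here indicates interference with the coupling reaction, not aldolase inhibition. Compounds at 57.5 uM final met coupling enzymes for 10 min at RT; substrate and AmpLite Red detection followed, with a 525/598 nm fluorescence read after 20 min.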
TSHR antag: Antagonists of the Thyroid Stimulating Hormone Receptor: HTS campaign; Thyrotropin receptor (Homo sapiens), P16473; 0.2% of 330,000 active; AID 504810, 2011; TSHR-expressing cells, TSH-stimulated cAMP HTRF, 2 h; stronger effect = lower value; activity change, negative = inhibition, % at 11.5 µM;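 active = activity change below a set negative limit, meaning inhibition stronger than a set level, cut at about -70% in these data; inconclusive = activity change between two set negative limits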; also: % is scaled to controls: 0 for no effect and ±100 for the full control effect
Target sequence (P16473 whole entry, looked up): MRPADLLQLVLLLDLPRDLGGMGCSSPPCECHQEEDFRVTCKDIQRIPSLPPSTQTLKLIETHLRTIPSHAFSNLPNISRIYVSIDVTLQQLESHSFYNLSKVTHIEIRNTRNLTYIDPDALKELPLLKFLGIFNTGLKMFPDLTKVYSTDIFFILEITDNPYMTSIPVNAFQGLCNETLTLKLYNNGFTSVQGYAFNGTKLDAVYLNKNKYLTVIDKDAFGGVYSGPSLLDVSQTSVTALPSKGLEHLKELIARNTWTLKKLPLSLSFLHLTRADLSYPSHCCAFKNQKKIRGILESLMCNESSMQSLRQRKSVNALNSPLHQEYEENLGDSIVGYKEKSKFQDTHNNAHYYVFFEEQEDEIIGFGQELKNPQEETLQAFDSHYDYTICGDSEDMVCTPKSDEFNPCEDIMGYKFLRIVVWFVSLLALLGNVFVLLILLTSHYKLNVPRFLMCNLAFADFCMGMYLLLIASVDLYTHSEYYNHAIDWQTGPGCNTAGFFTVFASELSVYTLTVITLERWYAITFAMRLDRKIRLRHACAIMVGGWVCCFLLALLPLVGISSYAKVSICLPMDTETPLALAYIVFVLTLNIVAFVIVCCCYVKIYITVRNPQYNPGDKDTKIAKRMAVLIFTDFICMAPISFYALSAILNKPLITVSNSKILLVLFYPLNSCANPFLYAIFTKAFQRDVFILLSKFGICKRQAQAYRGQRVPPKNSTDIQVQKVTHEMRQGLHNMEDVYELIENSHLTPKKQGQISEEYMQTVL
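Inhibition of cAMP made by TSHR-expressing cells under TSH stimulation (4nM final, EC80; 2 h, 37 deg C) is quantified with a one-step lysis HTRF kit, anti-cAMP cryptate versus cAMP-d2.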
An asterisk follows results filed as active; ! = not active in a repeat; [ ] = dose if it differs, or a comment. Unless noted, calls follow the shape of the dose curve; as a rule, active = well fitted curve in the direction sought with a large enough effect; inconclusive = small, poorly fitted or top-dose-only effect, or another doubt; inactive = no such curve, though single readings can be large; an effect the other way counts as inactive or inconclusive.

How did COc1ccc(S(=O)(=O)NCc2ccc3c(c2)cc(C)n3C)cc1 do in these assays?
TCR activator: -6%; TR SRC2 fluor cs: inconclusive; NPSR antag: 0%[46.1 µM]; TRb SRC2 PPI: -24%; FBPA coupling cs: -2; TSHR antag: -2

Results for CCOC(=O)c1ccc(N2C(=O)c3n[nH]c(C)c3C2c2ccccc2OC)cc1 (configuration not stated) ?
TR SRC2 fluor cs: -1%; TRb SRC2 PPI: -5%

How did COC(=O)c1ccc2c(c1O)C(=O)c1ccccc1C2=O do in these assays?
TR SRC2 fluor cs: -4%; NPSR antag: 10%[46.1 µM]; TRb SRC2 PPI: 5%; FBPA coupling cs: -44*; TSHR antag: 18

Results for Cc1cc(NC2=CC(=O)C(=O)c3ccccc32)no1 ?
TCR activator: 8%

How did CCOC(=O)N1CCC(N2C(=O)c3ccccc3C2Nc2ccc(S(=O)(=O)N3CCCCC3)cc2)CC1 (configuration not stated) do in these assays?
TR SRC2 fluor cs: -1%; NPSR antag: 10µM*; TRb SRC2 PPI: 3%; FBPA coupling cs: 0; TSHR antag: -2

Results for CCOc1ccc(C(=O)c2cn(CC(=O)Nc3ccc(F)cc3)c3cc4c(cc3c2=O)OCCO4)cc1 ?
TR SRC2 fluor cs: -2%; TRb SRC2 PPI: 0%

How did CCC(C)NC(=O)c1ccc(-n2c(-c3ccccc3)cc3c2CCCC3)cc1 (configuration not stated) do in these assays?
TR SRC2 fluor cs: 1.8µM*[quencher]; TRb SRC2 PPI: -13%

What do the screens show for `Cc1ccc2c(c1)c(=O)c1c3n2CCN(C(=O)CCl)C3CC1` (configuration not stated)?
TCR activator: 8%; TR SRC2 fluor cs: -3%; NPSR antag: inconclusive; TRb SRC2 PPI: -5%; FBPA coupling cs: -42*; TSHR antag: 20

How did COc1ccc2c(c1)CCc1c(C(=O)Nc3c(C)nn(Cc4c(Cl)cccc4Cl)c3C)noc1-2 do in these assays?
TR SRC2 fluor cs: 0.079µM*[quencher]; TRb SRC2 PPI: -8%

What do the screens show for `COc1cc(OC)nc(-n2ncc(Br)c(Br)c2=O)n1`?
TCR activator: 4%[46.1 µM]; TR SRC2 fluor cs: 0%; NPSR antag: 6.3µM*; TRb SRC2 PPI: 5%; FBPA coupling cs: -2; TSHR antag: -25

How did Brc1cc(Br)c2ncnc(N3CCCCC3)c2c1 do in these assays?
TCR activator: -33%; TR SRC2 fluor cs: -2%; NPSR antag: 7.9µM*; TRb SRC2 PPI: -11%; FBPA coupling cs: 9; TSHR antag: 12

What do the screens show for `Cc1cc2c(n1-c1ccc(C(=O)NCc3cccc(Br)c3)cc1)CCC(C)C2` (configuration not stated)?
TR SRC2 fluor cs: -28%; TRb SRC2 PPI: -4%

How did COc1cccc(CNC(=O)CCCC(=O)NC(C)CCc2ccccc2)c1 (configuration not stated) do in these assays?
FBPA coupling cs: -1; TSHR antag: -130*

How did O=C(O)c1cc(-c2ccco2)nc2ccc(Br)cc12 do in these assays?
TCR activator: 3%; TR SRC2 fluor cs: -23%; NPSR antag: 6.3µM*!; TRb SRC2 PPI: 3%; FBPA coupling cs: 3; TSHR antag: 9

What do the screens show for `COc1ccc(-n2nc3cc(N)c(Br)cc3n2)cc1`?
FBPA coupling cs: -2; TSHR antag: -9

Results for Cc1cc(C(=O)O)ccc1N/C=C1\CCCC(C)C1=O (configuration not stated) ?
TCR activator: -3%; TR SRC2 fluor cs: -1%; NPSR antag: -4%[46.1 µM]; TRb SRC2 PPI: 7%; FBPA coupling cs: 1; TSHR antag: -19

What do the screens show for `CCc1cccc2c(C(=O)CSc3nncn3-c3ccc(OC)cc3)c[nH]c12`?
TCR activator: 2%[46.1 µM]; TR SRC2 fluor cs: -2%; NPSR antag: -4%; TRb SRC2 PPI: 1%; FBPA coupling cs: -3; TSHR antag: 0

Results for OC1CCCCCCCCCCC1 ?
TR SRC2 fluor cs: -3%[201 µM]; TRb SRC2 PPI: 1%[201 µM]

Results for Cc1ccc(Cl)cc1N1CCN(C(=O)c2ccc(CN3CCOCC3)cc2)CC1 ?
TCR activator: -3%; TR SRC2 fluor cs: -1%; NPSR antag: -21%[46.1 µM]; TRb SRC2 PPI: -4%; FBPA coupling cs: -2; TSHR antag: 8

How did CCN(CC)c1ccc(/C=C2/SC(=O)N(C(C)C)C2=O)o1 do in these assays?
TCR activator: -2%[46.1 µM]; TR SRC2 fluor cs: 0%; NPSR antag: -43%; TRb SRC2 PPI: 0%; FBPA coupling cs: -38*; TSHR antag: -11

Results for Cc1[nH]c2ccccc2c1/C=C/c1cc[n+](C)cc1 ?
TCR activator: 16%; TR SRC2 fluor cs: -7%; NPSR antag: 10µM*; TRb SRC2 PPI: -1%; FBPA coupling cs: 1; TSHR antag: -41

What do the screens show for `CCc1ccc(NC(=O)CN2C(=O)C(c3ccc(Cl)cc3)=NC23CCCCC3)cc1`?
TR SRC2 fluor cs: 1%; TRb SRC2 PPI: 6%

Results for O=C(NC1CC1)C1CCN(c2ccc(S(=O)(=O)N3CCOCC3)cc2)CC1 ?
TR SRC2 fluor cs: 2%; NPSR antag: -7%[46.1 µM]; TRb SRC2 PPI: -5%; FBPA coupling cs: 4; TSHR antag: 5

What do the screens show for `Cc1ccc2onc(CC(=O)N3CCN(c4cc(Cl)ccc4C)CC3)c2c1`?
TR SRC2 fluor cs: inconclusive; TRb SRC2 PPI: -27%

Results for COc1ccc(OC)c(NC(=O)c2cnn(-c3ccc(C)cc3)c2C2CCNCC2)c1 ?
TR SRC2 fluor cs: -42%; TRb SRC2 PPI: 0%

How did CN(C)c1cncc(C(=O)O)c1 do in these assays?
TCR activator: 2%; TR SRC2 fluor cs: 2%; NPSR antag: 13%; TRb SRC2 PPI: -5%; FBPA coupling cs: -55*; TSHR antag: 7

What do the screens show for `COc1cc(C2C(=O)N(C3CCCCC3)CC(=O)N2C2CCCC2)ccc1OC(C)C` (configuration not stated)?
TR SRC2 fluor cs: -1%; TRb SRC2 PPI: 2%

What do the screens show for `Cc1cccc(C(=O)Nc2nnc(S(=O)(=O)N3c4ccccc4CC3C)s2)c1` (configuration not stated)?
TR SRC2 fluor cs: -26%; TRb SRC2 PPI: 5%
